In PubChem BioAssay AID2174 (The Scripps Research Institute Molecular Screening Center, 2009):
Screen size: about 320,000 compounds; about 500 (0.16%) were called active.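 How the source made its calls: active means inhibition above the mean of all tested compounds plus 3 SD, set per campaign (cut at about 14% in these data); inactive means the rest.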 The entries come from a sample that favours actives as a whole.

These compounds were tested against Acyl-protein thioesterase 1 (Homo sapiens) (UniProt O75608) (assay: inhibition of human lysophospholipase 1 – biochemical, fluorescence polarization, FP-Rh probe ABPP, counter-screen for PME1 inhibitor project, primary screen (AID 2174;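 further: inhibitors block serine hydrolase probe labeling of LYPLA1 so polarization falls; 0% = enzyme with DMSO and 100% = wells lacking LYPLA1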)). Details: recombinant LYPLA1, FP-Rh probe fluorescence polarization; at 5.9 µM; stronger effect = higher value.
Acyl-protein thioesterase 1 (Homo sapiens), sequence (O75608 whole entry, looked up): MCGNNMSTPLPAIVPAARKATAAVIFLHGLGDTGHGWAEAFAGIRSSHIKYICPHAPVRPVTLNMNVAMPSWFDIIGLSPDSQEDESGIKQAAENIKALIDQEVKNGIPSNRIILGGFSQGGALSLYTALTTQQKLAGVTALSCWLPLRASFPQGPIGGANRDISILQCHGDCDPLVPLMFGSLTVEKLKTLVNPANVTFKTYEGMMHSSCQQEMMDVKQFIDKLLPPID

Row | SMILES | inhibition
1 | O=C(N/C(=C\c1ccc(F)cc1)C(=O)N1CCCCCC1)c1ccccc1 | -1.76% (inactive)
2 | CC(C)(C)NC(=O)COc1ccc(CNc2ccc3[nH]c(=O)[nH]c3c2)cc1 | -1.08% (inactive)
3 | Cc1ccc(S(=O)(=O)N2CCC(C(=O)N[C@@H](C)C(=O)NCc3ccccc3)CC2)cc1 | -4.86% (inactive)
4 | COC(=O)c1cc2c(ccn2C)n1C | -0.69% (inactive)
5 | Cc1ccc2c(c1)N(S(=O)(=O)c1cc(-c3cc(C)no3)ccc1C)CCO2 | -4.6% (inactive)
6 | O=C(CCNS(=O)(=O)c1ccccc1C(F)(F)F)Nc1ccncc1 | -2.82% (inactive)
7 | CCOc1ncccc1C(=O)OCC(=O)c1c[nH]c2ccccc12 | -4.27% (inactive)
8 | C/C(Cn1nnc2ccccc21)=N\OC(=O)c1cc(F)c(F)cc1Cl | -3.21% (inactive)
9 | O=[N+]([O-])c1ccc(N(CCO)Cc2ccccc2)c([N+](=O)[O-])c1 | -0.28% (inactive)
10 | Cc1ccc(S(=O)(=O)N2CCC(C(=O)N[C@@H](C)C(=O)NCc3ccco3)CC2)cc1 | 48% (active)
11 | COc1cccc(/C=C/C(=O)OCC(=O)N2CCCc3ccccc32)c1 | -0.36% (inactive)
12 | Cc1c(Br)c([N+](=O)[O-])nn1CC(=O)N1CCN(Cc2ccccc2)CC1 | 1.03% (inactive)
13 | Cn1cc(/C=C/C(=O)N2CCCC(C(=O)c3ccc(C(F)(F)F)cc3)C2)cn1 (configuration not stated) | -3.26% (inactive)
14 | COc1ccc(/C=C(\NC(=O)c2ccccc2)C(=O)NCCN2CCOCC2)cc1OC | -3.08% (inactive)
15 | CC/C(=N\NC(=O)c1c(C)nc2ccccn12)c1ccc(Cl)cc1 | -2.24% (inactive)
16 | C=C(C)CSc1nc(N)c2c3c(sc2n1)CCC3 | -2.73% (inactive)
17 | O=C(CN1C(=O)CCC1=O)Nc1ccc(S(=O)(=O)N2CCOCC2)cc1 | -5.25% (inactive)
18 | Cc1ccc(NC(=O)NNC(=O)c2sccc2-n2cccc2)cc1 | -1.32% (inactive)
19 | CCn1c(SCc2ccccc2)nc2cc(OC)c(OC)cc2c1=O | -1.81% (inactive)
20 | Cc1nc(C(=O)N2CCCC(C(=O)c3ccc(Cl)cc3)C2)cs1 (configuration not stated) | -0.29% (inactive)
21 | Cc1ccc(OCC(=O)Oc2ccccc2[N+](=O)[O-])cc1 | 1.05% (inactive)
22 | COc1ccccc1-n1c(=S)[nH]c2c(sc(=S)n2-c2ccc(C)cc2C)c1=O | 2.01% (inactive)

Row | SMILES | inhibition
23 | COc1ccc(N2CC(C(=O)NCCN3C(=O)S/C(=C\c4cccnc4)C3=O)CC2=O)c(OC)c1 (configuration not stated) | 67.3% (active)
24 | COc1ccc(C2C(C#N)=C(N)Oc3n[nH]c(C)c32)cc1CN1CCN(c2ccc(F)cc2)CC1 (configuration not stated) | -1.23% (inactive)
25 | Cc1sc2ncn(CC(=O)NCCCC(=O)NCc3ccc(F)cc3)c(=O)c2c1C | 3.83% (inactive)
26 | C=CCNC(=O)c1sc(SC)cc1-c1ccc(Cl)cc1 | 21.3% (active)
27 | COc1cccc(C(C(=O)NC2CCCC2)N(C(=O)c2ccco2)c2cccc(C(C)=O)c2)c1OC (configuration not stated) | 0.23% (inactive)
28 | COc1cccc(CNS(=O)(=O)c2csc(C(N)=O)c2)c1 | -2.15% (inactive)
29 | CCOc1ccc(N2CC(C(=O)NCCN3C(=O)S/C(=C\c4cccnc4)C3=O)CC2=O)cc1 (configuration not stated) | 7.93% (inactive)
30 | CC1(C)CC(=O)C/C(=N\NC(=O)c2cccs2)C1 | -2.89% (inactive)
31 | COC(=O)c1ccc2ccccc2c1OC1OC(CO)C(O)C(O)C1NC(C)=O (configuration not stated) | -2.18% (inactive)
32 | CCn1c(SCC(=O)NC2CC2)nnc1-c1ccccn1 | -1.31% (inactive)
33 | Nc1nc(SCC(=O)NNc2c(Cl)cc(Cl)cc2Cl)n[nH]1 | 2.34% (inactive)
34 | COc1cc(OC)cc(-c2c(-c3ccc(F)cc3)c3cc(-c4ccc5cc[nH]c5c4)ccc3n2C)c1 | -1.29% (inactive)
35 | O=c1[nH][nH]c(C(F)(F)F)c1C=NCc1ccccc1Cl | 1.78% (inactive)
36 | CCOc1ccc(S(=O)(=O)N/N=C(\C)c2ccc(Cl)c(Cl)c2Cl)cc1 | 0.76% (inactive)
37 | CCOc1ccc(C(=O)NC(=S)Nc2ccc(N3CCOCC3)c(Cl)c2)cc1[N+](=O)[O-] | 19.9% (active)
38 | CCCCn1c(N)c(N(CC(C)C)C(=O)CN(C)S(=O)(=O)c2ccc(F)cc2)c(=O)[nH]c1=O | -3.12% (inactive)
39 | Cn1c(=O)c2c(nc(N/N=C/c3cccs3)n2Cc2ccc(Br)cc2)n(C)c1=O | 4.08% (inactive)
40 | Cn1nccc1C(=O)N1CCCC(C(=O)c2ccc(Oc3ccccc3)cc2)C1 (configuration not stated) | 6.29% (inactive)
41 | CCN(Cc1ccccc1)S(=O)(=O)c1cc(C(=O)O)ccc1OC | -4.32% (inactive)
42 | CC(C)CC1(C(=O)NCc2ccccn2)C=CCN1C(=O)c1ccccc1 (configuration not stated) | 0.98% (inactive)
43 | COc1ccc(C(C)NC(=O)C2CCCC2)cc1 (configuration not stated) | 0.96% (inactive)
44 | O=C(CN1CCN(c2cccc(Cl)c2)CC1)Nc1ccc(S(=O)(=O)N2CCOCC2)cc1 | 18.1% (active)

Row | SMILES | inhibition
45 | O=C(CN1CCCCCC1)Nc1ccc(S(=O)(=O)N2CCCCC2)cc1 | 1.21% (inactive)
46 | CCCCN(C(=O)/C=C/c1ccco1)c1c(N)n(CC(C)C)c(=O)[nH]c1=O | -1.43% (inactive)
47 | Cc1cccc(-n2c(SCC(N)=O)nc3c(c2=O)C2(CCCCC2)Cc2ccccc2-3)c1 | -3.86% (inactive)
48 | CCNc1ccc(C(=O)OCC(=O)N2c3ccccc3NC(=O)C2(C)C)cc1[N+](=O)[O-] | 2.28% (inactive)
49 | Cc1c(Nc2nc3ccccc3nc2NS(=O)(=O)c2cccs2)c(=O)n(-c2ccccc2)n1C | -0.16% (inactive)
50 | COc1ccc(/C=C/c2noc(-c3ccccc3OC(C)=O)n2)cc1 | -1.21% (inactive)
51 | CSc1c(SCc2ccccc2)cnn(Cc2ccccc2)c1=O | 15% (active)
52 | CC[N+](C)(CC)CCC[n+]1c(-c2ccccc2)c2cc(N)ccc2c2ccc(N)cc21 | 60.1% (active)
53 | CCOC(=O)C1(CC2CCCCO2)CCN(Cc2nc(-c3cccs3)oc2C)CC1 (configuration not stated) | -3.08% (inactive)
54 | CC(=O)N1CCN(C(=O)c2cc(-c3ccc(Cl)s3)nc3ccccc23)CC1 | -4.07% (inactive)
55 | Cc1ccc(S(=O)(=O)N2CCC(C(=O)N[C@@H](C)C(=O)NCCc3ccccc3)CC2)cc1 | 2.54% (inactive)
56 | CCCCn1c(N)c(N(CCC(C)C)C(=O)CC2OC(=O)c3ccccc32)c(=O)[nH]c1=O (configuration not stated) | 16.4% (active)
57 | O=C(CCCn1c(=O)c2sccc2n(CC(=O)NCC2CCCO2)c1=O)NCc1ccco1 (configuration not stated) | 4.84% (inactive)
58 | Cc1cccc(N2CCN(C(=O)CCS(=O)(=O)c3ccc4c(c3)NC(=O)C(C)S4)CC2)c1C (configuration not stated) | 2.02% (inactive)
59 | CCCCn1c(N)c(N(CCC(C)C)C(=O)c2ccc(COc3ccccc3)o2)c(=O)[nH]c1=O | 2.38% (inactive)
60 | O=C(NCc1ccccc1)[C@H]1C[C@@H]1[C@H](NP(=O)(c1ccccc1)c1ccccc1)c1ccccc1 | -4.27% (inactive)
61 | COc1cccc(OC)c1C(=O)NC(=S)Nc1ccc(N2CCOCC2)c(Cl)c1 | -4.94% (inactive)
62 | O=C(COc1ccccc1Cl)Nc1ccc(C(=O)c2ccc(C(=O)O)cc2)cc1 | 0.16% (inactive)
63 | CCCCn1c(N)c(N(CCC(C)C)C(=O)c2ccc([N+](=O)[O-])o2)c(=O)[nH]c1=O | -7.18% (inactive)
64 | O=S(=O)(NCCCN1CCOCC1)c1ccc(F)c(Cl)c1 | 2.43% (inactive)
65 | CCN1C(=NCCc2cccnc2)N[C@@H](c2ccccc2)C(C(=O)OC)=C1C | -0.51% (inactive)
66 | CC1Cn2c(nnc2-c2cccs2)S1 (configuration not stated) | -1.86% (inactive)

Row | SMILES | inhibition
67 | O=C(c1ccco1)N1CCN(CC(=O)N(C2CCCCC2)C2CCS(=O)(=O)C2)CC1 (configuration not stated) | 5.75% (inactive)
68 | CCn1c(CC(=O)Nc2ccc(C)cc2)nnc1SCC(=O)Nc1nc(C)cs1 | -2.24% (inactive)
69 | CCOC(=O)c1cc2cc(-c3c(C(=O)OCC)oc4cc(O)cc(O)c4c3=O)ccc2o1 | 9.58% (inactive)
70 | O=C(COc1ccc(Cl)cc1)N1CCN(S(=O)(=O)c2ccc(Cl)cc2)CC1 | -0.66% (inactive)
71 | Cc1ccc(Oc2ccc3c(c2)C(=O)N(c2cccc4cccnc24)C3=O)cc1 | -5.81% (inactive)
72 | CSc1nc(-c2ccccc2)nc(C(Cl)Cl)n1 | 3.5% (inactive)
73 | CCOc1ccc(N(CC(=O)NCCc2ccc(OC)cc2)S(C)(=O)=O)cc1 | 1.18% (inactive)
74 | CCN1CCN(CCNC(=O)c2ccc3c(c2)NC(=O)/C(=C\c2ccc(OC)c(OC)c2)S3)CC1 | 24.7% (active)
75 | Cc1ccc(NC(=O)c2ccc(CSc3ncnc4nc[nH]c34)cc2)c(C)c1 | -1.38% (inactive)
76 | O=C(O)CSc1nccn1-c1cccc(Cl)c1 | -1.21% (inactive)
77 | CCOC(=O)C1=C(CC)Nc2ccccc2N=C1NC(=O)c1cccc(S(=O)(=O)N2CCCC2)c1 | -0.79% (inactive)
78 | CC(=O)N1C(C)c2ccccc2C(C)(C)CC12CCCCC2 (configuration not stated) | 0.06% (inactive)
79 | CC1=C(C)C(=O)OC(C(C)C2CCC3C4CC=C5CC(OC6OC(COC7OC(CO)C(O)C(O)C7O)C(O)C(O)C6O)CC(O)C5(C)C4CCC23C)C1 (configuration not stated) | -11.7% (inactive)
80 | CCC(=C/c1sc2ccc3ccccc3c2[n+]1C)/C=C1\Sc2ccc3ccccc3c2N1C | 25% (active)
81 | CCOC(=O)c1c(/N=C/c2cc(C)ccc2O)sc2c1CCC2 | -3.88% (inactive)
82 | CCCCCCCCCCCC(=O)O | 1.07% (inactive)
83 | CCOC(=O)Cc1csc(NC(=O)CN(C)S(=O)(=O)c2ccc3c(c2)CCC(=O)N3)n1 | -0.84% (inactive)
84 | CC(C)(CNC(=O)CNC(=O)C1CCCCC1)N1CCOCC1 | -3.79% (inactive)
85 | CCc1[nH]nc(C(=O)N2CCCC(CO)(Cc3ccc(F)cc3F)C2)c1C (configuration not stated) | -0.39% (inactive)
86 | COC(=O)c1ccc(SCc2ccccc2)nc1 | -1.56% (inactive)
87 | O=C1CC(C(F)(F)C(F)(F)C(F)(F)C(F)(F)F)=Nc2ccccc2N1 | 0.46% (inactive)
